Assay outcomes deposited in PubChem by several laboratories.
Cl transport mod: KCC2 cotransporter modulators, thallium flux, primary screen, cell-based, HEK293 KCC2, FluoZin-2 fluorescence, MLSMR; AID 1456, 2008; 190,000 compounds, 2.2% hits; Solute carrier family 12 member 5 (Homo sapiens), Q9H2X9; KCC2 cells, thallium flux FluoZin-2 fluorescence; B-score of Tl+ flux slope (higher = more flux/activation; lower = inhibition) at 10 µM;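 active = thallium flux slope and its plate-corrected score both differing from the plate sample mean at a set confidence after two filtering rounds, in either direction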;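 also: slope of fluorescence scaled to starting intensity during 10 to 20 s after thallium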
Target sequence (Q9H2X9 whole entry, looked up): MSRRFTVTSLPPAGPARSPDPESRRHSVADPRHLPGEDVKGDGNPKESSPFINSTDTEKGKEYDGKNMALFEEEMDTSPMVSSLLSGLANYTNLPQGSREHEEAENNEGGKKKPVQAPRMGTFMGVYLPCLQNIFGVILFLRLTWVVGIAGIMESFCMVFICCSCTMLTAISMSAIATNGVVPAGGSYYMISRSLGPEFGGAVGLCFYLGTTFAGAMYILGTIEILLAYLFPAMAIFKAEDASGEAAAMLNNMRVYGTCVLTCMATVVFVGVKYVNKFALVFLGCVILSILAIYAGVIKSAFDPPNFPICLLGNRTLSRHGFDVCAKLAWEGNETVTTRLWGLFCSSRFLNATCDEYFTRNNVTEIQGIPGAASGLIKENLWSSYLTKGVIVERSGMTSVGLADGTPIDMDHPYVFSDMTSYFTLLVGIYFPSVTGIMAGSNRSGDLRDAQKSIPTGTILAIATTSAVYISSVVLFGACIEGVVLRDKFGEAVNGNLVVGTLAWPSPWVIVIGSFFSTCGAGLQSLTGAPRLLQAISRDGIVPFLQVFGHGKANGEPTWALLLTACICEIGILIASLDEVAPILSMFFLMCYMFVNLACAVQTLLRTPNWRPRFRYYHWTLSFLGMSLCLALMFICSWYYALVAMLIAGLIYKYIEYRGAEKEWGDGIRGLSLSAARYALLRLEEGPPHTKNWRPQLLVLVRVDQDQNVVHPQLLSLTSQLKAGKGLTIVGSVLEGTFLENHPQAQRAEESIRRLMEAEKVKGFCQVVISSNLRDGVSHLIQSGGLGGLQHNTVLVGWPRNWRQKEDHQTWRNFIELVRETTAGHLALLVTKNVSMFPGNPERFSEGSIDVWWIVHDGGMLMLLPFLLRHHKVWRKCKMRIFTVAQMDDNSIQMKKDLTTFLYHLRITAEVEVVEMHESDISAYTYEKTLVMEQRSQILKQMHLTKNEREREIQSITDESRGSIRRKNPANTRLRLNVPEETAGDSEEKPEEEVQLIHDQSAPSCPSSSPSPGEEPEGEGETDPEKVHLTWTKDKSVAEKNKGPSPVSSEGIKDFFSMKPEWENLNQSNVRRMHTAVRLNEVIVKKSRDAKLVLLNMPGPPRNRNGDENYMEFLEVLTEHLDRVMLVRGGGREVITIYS
ROMK mod: ROMK potassium channel modulators, primary screen, cell-based, thallium flux, MLSMR library; ATP-sensitive inward rectifier potassium channel 1 (Homo sapiens), P48048; Tet-inducible ROMK, thallium flux fluorescence; actives lie on both sides; B-score at 10 µM; 130,000 compounds, 2% hits; AID 1918, 2009;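 active = signal ratio slope over the read window, or its plate-corrected B-score, at least 3 SD from the plate mean, either direction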;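 also: B-score of the F/F0 ratio slope over 7 to 12 s after thallium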
HSV replic up: enhancers of HSV replication in host cells, fold increase, host cell viability. 220,000 compounds, 0.005% hits. maximum fold increase. HSV replication augmentation in cells; in the data active = maximum fold increase above about 1.5; inconclusive = no clear call, values can overlap the other calls; tested in PC3 cells
Measles CPE: compounds protecting cells from measles virus cytopathic effect, primary screen, measles RdRp inhibitor project, single point, MLSMR library, absorbance; protection (pct of control), % at 4 µM; 140,000 compounds, 1.5% hits; Measles virus-infected cells, CPE protection; in the data active = protection mostly above about 24%, no sharp cut-off; inactive = mostly below about 26%
Arbovirus anti: antivirals against arbovirus infection, primary screen, cell-based, full library, 10K replicate subset. arbovirus infection cell-based antiviral screen. 200,000 compounds, 0.37% hits. inhibition, % at 10 µM; in the data active = inhibition above about 30%
KCC2 secondary: KCC2 modulators in sodium-free buffer, confirmation, cell-based, HEK293 KCC2, thallium flux, secondary assay. AID 1713, 2009. normalised thallium flux (F/F0 slope) at 10 µM. shares compounds with Cl transport mod. 3,700 compounds, 15% hits. FluoZin2 fluorescence; stronger effect = higher value;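 active = thallium flux slope above the same plate's solvent-only control mean plus 3 SD; inconclusive = the two replicate wells disagree; inactive = no significant difference from solvent-only control wells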
KCC2 bumet counter: thallium flux persisting under bumetanide in KCC2 cells, confirmation, counter-screen for KCC2 modulator project, cell-based, HEK293 KCC2, FluoZin2, secondary assay 3 | shares compounds with Cl transport mod | HEK293-KCC2 + bumetanide/ouabain; stronger effect = higher value | normalized thallium flux at 10 µM | 3,700 compounds, 49% hits;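 active = thallium entry rate above the same plate's blocked-transporter control wells by more than 3 SD; inconclusive = the two repeat wells disagree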;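 also: raw slope of fluorescence over initial fluorescence between 10 and 20 s after thallium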
KCC2 secondary2: KCC2 modulators without ouabain present, confirmation, cell-based, HEK293 KCC2, thallium flux, FluoZin2, secondary assay 2 | shares compounds with Cl transport mod | thallium flux FluoZin2 fluorescence; actives lie on both sides; F/F0 rise rate, 10–20 s post-thallium | normalized thallium flux at 10 µM | 3,700 compounds, 23% hits | AID 1715, 2009;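 active = thallium flux slope more than 3 SD above or below the plate's solvent-only control mean, mostly below; inconclusive = the two repeat wells disagreed; inactive = no significant shift from solvent-only controls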
HEK293 Tl flux: thallium flux modulation in parental HEK cells, confirmation, counter-screen for KCC2 modulator project, cell-based, counterscreen 1; shares compounds with Cl transport mod; HEK293 parental cells, thallium flux FluoZin2, ouabain; baseline-ratio fluorescence slope, 10–20 s after thallium; thallium flux rate (normalised fluorescence) at 10 µM; 3,700 compounds, 46% hits; AID 1716, 2009;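 active = thallium flux rate significantly above the same plate's solvent-only control wells, beyond their mean plus 3 SD; inconclusive = the two replicate wells gave conflicting results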
KCC2 ouabain: KCC2 inhibitors and activators, ouabain retest, confirmation, HEK-KCC2 cells | HEK293-KCC2, thallium flux FluoZin2 fluorescence; bidirectional: low = inhibitor, high = activator | shares compounds with Cl transport mod | 3,700 compounds, 48% hits | raw Tl+ flux slope (below DMSO = inhibition, above = activation) at 10 µM;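 active = thallium flux slope beyond 3 SD from same-plate DMSO control mean in most replicates, usually higher, sometimes lower; inconclusive = repeat tests gave conflicting results; inactive = no significant difference from controls in most replicates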;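 also: slope of initial-normalized fluorescence between seconds 10 and 20 after thallium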
HEK293 Tl flux2: native HEK Tl+ uptake effects, second counter-screen – HEK cells, counterscreen 2, counter-screen for KCC2 modulator project, confirmation; shares compounds with Cl transport mod; HEK293 parental, thallium flux FluoZin-2 fluorescence slope; thallium flux slope at 10 µM; 3,700 compounds, 33% hits;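 active = thallium flux slope above the same plate's solvent-control mean plus 3 SD in both duplicate wells; inconclusive = duplicate wells that disagreed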;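 also: run without ouabain in cells lacking the KCC2 cotransporter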
Hits are given with their value. The list is not random: actives were taken first. Their share in the collection is about 4%.

How did CSCCC(NC(=O)c1ccc([N+](=O)[O-])cc1Cl)C(=O)OCC(=O)NCCCc1ccccc1 (centres undefined) do in these assays?
Cl transport mod: -4.28; ROMK mod: inactive; HSV replic up: inactive; Measles CPE: inactive; Arbovirus anti: inactive; KCC2 secondary: inactive; KCC2 bumet counter: inconclusive; KCC2 secondary2: 0.0263; HEK293 Tl flux: inactive; KCC2 ouabain: inconclusive; HEK293 Tl flux2: inactive

Results for CC1CCN(C(=S)Nc2ccc(F)cc2)CC1 ?
Cl transport mod: inactive; HSV replic up: inactive; Measles CPE: inactive; Arbovirus anti: inactive

What do the screens show for `CCOC(=O)C1(Cc2cccc(F)c2)CCN(Cc2cnc(C)s2)CC1`?
HSV replic up: inactive; Arbovirus anti: inactive

Results for COc1ccc(-n2cnnc2SCC(=O)Nc2cc(S(=O)(=O)N3CCCCC3)ccc2C)cc1 ?
Cl transport mod: -4.43; HSV replic up: inactive; Measles CPE: inactive; Arbovirus anti: inactive; KCC2 secondary: inactive; KCC2 bumet counter: inactive; KCC2 secondary2: 0.0261; HEK293 Tl flux: inactive; KCC2 ouabain: 0.0137; HEK293 Tl flux2: inactive

Results for Cc1ccccc1C(=O)NC(=S)Nc1ccccc1[N+](=O)[O-] ?
Cl transport mod: 14; HSV replic up: inactive; Arbovirus anti: inactive; KCC2 secondary: inactive; KCC2 bumet counter: 0.013; KCC2 secondary2: inactive; HEK293 Tl flux: 0.011; KCC2 ouabain: inactive; HEK293 Tl flux2: inactive

Results for Cc1[nH]n(-c2ccccc2)c(=O)c1/C=N/c1nn[nH]n1 ?
Cl transport mod: inactive; ROMK mod: inactive; HSV replic up: inactive; Arbovirus anti: inactive

What do the screens show for `CCC1CCCCN1C(=O)CSc1nnc(-c2c[nH]c3ccccc23)o1` (centres undefined)?
Cl transport mod: -3.33; ROMK mod: inactive; HSV replic up: inactive; Measles CPE: inactive; Arbovirus anti: inactive; KCC2 secondary: inactive; KCC2 bumet counter: inactive; KCC2 secondary2: inactive; HEK293 Tl flux: inactive; KCC2 ouabain: 0.0222; HEK293 Tl flux2: inconclusive

How did COc1cc(NC(=O)c2ccc(F)cc2)c(OC)cc1Cl do in these assays?
Cl transport mod: inactive; ROMK mod: inactive; HSV replic up: inactive; Measles CPE: inactive; Arbovirus anti: inactive

Results for COc1ccc(Cn2c(O)c(C=Nc3ccc(O)cc3)c3ccccc3c2=O)cc1 ?
Cl transport mod: inactive; ROMK mod: inactive; HSV replic up: inactive; Measles CPE: inactive; Arbovirus anti: inactive

Results for S=c1[nH]nc(Nc2cccc(Cl)c2)s1 ?
Cl transport mod: -5.84; ROMK mod: inactive; HSV replic up: inactive; Arbovirus anti: inactive; KCC2 secondary: inactive; KCC2 bumet counter: inactive; KCC2 secondary2: 0.0198; HEK293 Tl flux: inactive; KCC2 ouabain: inconclusive; HEK293 Tl flux2: inactive

What do the screens show for `COc1ccc(C(=O)COC(=O)CNC(=O)c2ccc(OC)cc2)cc1`?
Cl transport mod: inactive; ROMK mod: inactive; HSV replic up: inactive; Arbovirus anti: inactive

Results for O=S(=O)(Nc1ccccc1O)c1cccc2cccnc12 ?
Cl transport mod: inactive; ROMK mod: inactive; HSV replic up: inactive; Arbovirus anti: inactive

How did Cc1cc(CN(C)C(=O)CC2C(=O)NCCN2Cc2c(F)cccc2Cl)on1 (centres undefined) do in these assays?
Cl transport mod: 7.9; HSV replic up: inactive; KCC2 secondary: inactive; KCC2 bumet counter: inactive; KCC2 secondary2: inactive; HEK293 Tl flux: inactive; KCC2 ouabain: inactive; HEK293 Tl flux2: inactive

How did Cc1nc(-c2nc(CC(=O)NNC(=O)c3ccc(Cl)cc3)cs2)cs1 do in these assays?
Cl transport mod: inactive; ROMK mod: inactive; HSV replic up: inactive

What do the screens show for `Cc1ccc(C)c(/C=C(\C(=O)O)c2ccc(S(=O)(=O)N3CCCCC3)s2)c1`?
Cl transport mod: inactive; ROMK mod: inactive; HSV replic up: inactive; Arbovirus anti: inactive

What do the screens show for `CC(C)NC(=O)C1CCN(C(=O)C(C(=O)c2ccccc2)n2cc(Cl)ccc2=O)CC1` (centres undefined)?
Cl transport mod: -4.3; HSV replic up: inactive; Measles CPE: inactive; Arbovirus anti: inactive; KCC2 secondary: inactive; KCC2 bumet counter: inconclusive; KCC2 secondary2: inactive; HEK293 Tl flux: 0.0096; KCC2 ouabain: inactive; HEK293 Tl flux2: inconclusive

Results for O=C(O)c1ccccc1-c1ccccc1C(=O)Nc1cccc(O)c1 ?
Cl transport mod: inactive; ROMK mod: inactive; HSV replic up: inactive; Arbovirus anti: inactive

Results for Cc1ccc(Cn2nnc3c(=O)[nH]c(C4CCN(S(=O)(=O)c5ccc(C)cc5)CC4)nc32)cc1 ?
ROMK mod: inactive; HSV replic up: inactive; Measles CPE: inactive; Arbovirus anti: inactive; KCC2 secondary: inactive; KCC2 bumet counter: inactive; KCC2 secondary2: inactive; HEK293 Tl flux: inactive; KCC2 ouabain: inactive; HEK293 Tl flux2: inactive

How did CCCc1cc(C(=O)Nc2sc3c(c2C#N)CCC3)no1 do in these assays?
Cl transport mod: 6.2; Measles CPE: inactive; Arbovirus anti: inactive; KCC2 secondary: inactive; KCC2 bumet counter: 0.024; KCC2 secondary2: inactive; HEK293 Tl flux: 0.018; KCC2 ouabain: inconclusive; HEK293 Tl flux2: 0.016

Results for CCOC(=O)C1(CCCc2ccccc2)CCN(Cc2cnc(C)s2)CC1 ?
Cl transport mod: -4.9; ROMK mod: inactive; HSV replic up: inactive; Arbovirus anti: inactive; KCC2 secondary: inconclusive; KCC2 bumet counter: inactive; KCC2 secondary2: inconclusive; HEK293 Tl flux: inactive; KCC2 ouabain: inactive; HEK293 Tl flux2: inactive
